Screens as filed in PubChem BioAssay.
Only some compounds are listed: those with a hit (about 15% of all), similar ones and a draw of the others.
RORgamma inh – ROR gamma (mouse) transcription inhibition; P51450; Drosophila S2 Gal4-RORgamma UAS-luciferase reporter, 20 h; Potency, µM (series often up to 53.6 µM), for inactives: top-dose activity change, negative = inhibition, usual class: inhibitors; hit rate 5.4% among 310,000; AID 2551; also: nearly all actives have a fitted effect of over 60% in size
Target sequence (P51450 whole entry, looked up, the tested form may be a part): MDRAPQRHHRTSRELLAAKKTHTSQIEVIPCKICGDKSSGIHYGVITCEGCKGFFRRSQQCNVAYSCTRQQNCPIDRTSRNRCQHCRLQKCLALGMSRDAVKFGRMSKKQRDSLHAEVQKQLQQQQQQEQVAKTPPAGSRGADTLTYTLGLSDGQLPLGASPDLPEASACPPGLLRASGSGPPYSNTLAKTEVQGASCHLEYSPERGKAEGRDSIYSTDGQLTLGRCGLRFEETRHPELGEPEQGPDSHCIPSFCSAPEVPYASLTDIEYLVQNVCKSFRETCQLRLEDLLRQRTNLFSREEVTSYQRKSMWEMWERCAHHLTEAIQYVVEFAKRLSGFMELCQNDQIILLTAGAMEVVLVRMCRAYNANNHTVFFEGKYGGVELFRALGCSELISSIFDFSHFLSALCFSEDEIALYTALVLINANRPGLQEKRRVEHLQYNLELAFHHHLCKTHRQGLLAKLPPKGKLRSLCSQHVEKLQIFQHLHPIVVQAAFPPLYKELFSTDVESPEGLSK
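Read-out: Photinus luciferase luminescence; inhibitors lower reporter signal. Insect Schneider cells with Gal4-ROR gamma fusion under metallothionein promoter, UAS reporter; 700 uM final copper sulfate induction, 20 hr, ambient temperature.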
ELG1 repair inh – inhibitors of ELG1-dependent DNA repair in HEK293T cells; hit rate 2.3% among 330,000; Potency, µM (titrated, usually from 46.1 µM), without a hit: top-dose activity change, negative = inhibition, hits mostly inhibitors; HEK293T ELG1-luciferase reporter, luminescence, 16 h; DNA damage induced by 5-fluorouridine; also: nearly all actives have a fitted effect of over 55% in size
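Luminescence from the luciferase reporter, measured 30 min after ONE-Glo reagent at room temperature, was the read-out. Beforehand, 2,000 cells per well were exposed for 16 hr at 37 °C to 5-fluorouridine together with compound or vehicle.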
DT40 TDP1 no CPT – qHTS for Inhibitors of human tyrosyl-DNA phosphodiesterase 1 (TDP1): qHTS in cells in absence of CPT; DT40 Tdp1-/- hTDP1 cells, no CPT, ATP luminescence, 48 h; Potency, µM (series often up to 46.2 µM), for inactives: top-dose activity change, negative = growth inhibition, usual class: inhibitors; AID 686978, 2013; hit rate 15% among 420,000; also: nearly all actives have a fitted effect of over 55% in size
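No-CPT arm: Tdp1-/-;hTDP1 DT40 cells (400/well) plus compounds, incubated ≥48 hr at 37 °C. Readout CellTiter-Glo luminescence.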
DT40 TDP1 CPT – growth inhibition of DT40 Tdp1-/-;hTDP1 cells with camptothecin (screen for TDP1 inhibitors) | hit rate 12% among 420,000 | chicken DT40 Tdp1-/-;hTDP1 cells + 20 nM CPT, ATP luminescence, 48 h | Potency, µM (doses to about 46.2 µM), for inactives: at the top dose activity change, negative = growth inhibition, actives largely listed as inhibitors | AID 686979; also: nearly all actives have a fitted effect of over 55% in size
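Cell growth measured by CellTiter-Glo luminescence after a minimum 48 h, 37 C compound exposure with 20 nM CPT in Tdp1-knockout DT40 cells stably expressing hTDP1, seeded 400/well; qHTS titration format.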
Gal4-VP16 FLuc – counter-screen for ROR gamma inhibitors: Gal4-VP16 reporter; Drosophila S2 Gal4-VP16 UAS-luciferase, luminescence, 20 h; hit rate 3.5% among 310,000; Potency, µM (highest dose often 53.6 µM), inactives show at the top dose activity, negative = inhibition, most hits filed as inhibitors;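 also: Gal4-VP16 expression switched on by copper sulfate through the metallothionein promoter; nearly all actives have a fitted effect of over 50% in size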
12-LOX inh – inhibitors of human 12S-lipoxygenase ALOX12; purified 12hLO, xylenol orange hydroperoxide absorbance; P18054; AID 1671190; hit rate 1.1% among 580,000; Potency, µM (doses to about 108 µM), inactives show at the top dose activity change, negative = inhibition, most hits filed as inhibitors
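Purified human 12hLO (150 nM final) in 25 mM Hepes, 0.01% Triton X-100, pH 7.0 was preincubated 15 min at room temperature with compound. Then 40 uM arachidonic acid was added, 30 min. Hydroperoxide was read by Fe-XO absorbance ratio 573/405 nm.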
The depositor's hits bear a star; i = inactive; ? = inconclusive; . = not tested or not shown; [ ] = another dose, or the depositor's remark. Calls follow the shape of the dose curve; as a rule, active = well fitted curve in the direction sought with a large enough effect; inconclusive = small, poorly fitted or top-dose-only effect, or another doubt; inactive = no such curve, though single readings can be large; an effect the other way counts as inactive or inconclusive. % is scaled to controls: 0 for no effect and ±100 for the full control effect; potency is read from the fitted curve at half-maximal effect.

SMILES	RORgamma inh	ELG1 repair inh	DT40 TDP1 no CPT	DT40 TDP1 CPT	Gal4-VP16 FLuc	12-LOX inh
O=C(Cc1ccncc1)N1CCC2(CC1)NCCc1c2[nH]c2ccccc12	.	.	.	.	.	16%
Cc1ccc(NCc2ccccc2O)cc1	39%	?	-27%	?	14%	4%
COc1ccc(C(=O)N2CCc3ccc(NC(=O)c4ccccn4)cc3C2)cc1F	?	?	23µM*	21µM*	-11%	-3%
COCCCNc1oc(-c2ccccc2C)nc1C#N	.	.	.	.	.	-13%
CCCCc1c(-c2cccc(F)c2)ncn1CCc1ccccc1OC	.	.	21µM*	21µM*	.	?
Brc1ccc(C2=Nc3cccc4cccc(c34)N2)o1	-26%	?	8.2µM*	6.5µM*	3%	?
Cc1ccc(-n2c(Cc3cccc4ccccc34)n[nH]c2=S)c(C)c1	1.1µM*	-18%	?	?	?	?
CC[C@]12c3[nH]c4cc(-c5ccco5)ccc4c3CCN1C(=O)[C@@H](CC(=O)NCC13CC4CC(CC(C4)C1)C3)C[C@@H]2C(=O)N1CCN(C(=O)c2ccco2)CC1	.	-23%	21µM*	9.2µM*	.	-13%
COc1ccc([N+](=O)[O-])cc1NC(=O)C1CCCN1S(=O)(=O)c1cccs1 (centres undefined)	.	-8%	?	-1%	.	-13%
CCCCC(=O)N(C)c1c(CC)nc2c(OCC(=O)C(C)(C)C)cccn12	.	.	-23%	0%	.	-7%
COc1cnc(-c2ccccn2)nc1Oc1ccc(Cl)c2ccccc12	1.3µM*	?	1.2µM*	1.3µM*	7.9µM*	-3%
Cc1cc(NC(=O)CSc2nnc(-c3ccccc3)o2)no1	?	?	23µM*	?	-1%	11%
COc1cccc2sc(Nc3nc(-c4ccccn4)cs3)nc12	0.045µM*	?	.	.	.	.
COc1ccccc1C(=O)Nc1nc(-c2ccc(Br)cc2)ns1	.	.	?	?	.	-8%
COc1ccc(Cl)cc1NC(=O)C(C)OC(=O)c1ccsc1 (centres undefined)	.	.	.	.	.	4%
Cc1cc(Cl)cc(C)c1OCCCCn1ccnc1	11µM*	-28%	?	?	-29%	?
COC(=O)c1ccc2nc(-c3ccc(OC)c(OC)c3)c(Cc3ccccc3OC)n2c1	.	.	?	?	.	0%
CN1CCC(OC2CCN(C(=O)c3cccc(Br)c3)CC2)CC1	.	.	.	.	.	25%
Cn1ccnc1SCC(=O)Nc1cccc(C(F)(F)F)c1	2%	?	0%	-2%	19%	12%
COc1cc(NC(=O)c2ccccc2)c(OC)cc1NC(=O)Cc1ccc(F)cc1	?	-12%	21µM*	-1%	-4%	5%
CCOC(=O)[C@]12CCCC=C1N(Cc1ccc(Cl)cc1Cl)C(=O)[C@H](CC(=O)NCc1ccc(C)o1)C2	.	.	?	?	.	-14%
CCN1CCN(c2ncnc3c2sc(=S)n3-c2ccccc2)CC1	3%	-3%	-7%	?	-6%	234%
CCOC(=O)c1c(NC(=O)CSc2nnnn2-c2ccc(OC)cc2)sc(C)c1C	-38%	?	4.1µM*	6.5µM*	1%	?
CC(Sc1nnc(-c2ccc(Cl)cc2Cl)n1Cc1ccccc1)C(=O)Nc1nccs1 (centres undefined)	11µM*	-29%	?	?	-21%	0%
COc1cccc(C2=NOC(C(=O)Nc3cccc(C(C)=O)c3)C2)c1OC (centres undefined)	-35%	?	?	?	-20%	-6%
Cc1ccc2[nH]c(=O)c(CN(CC3CCCO3)C(=S)Nc3ccccc3)cc2c1 (centres undefined)	20%	?	15µM*	13µM*	-4%	?
